Inconclusive results are not listed. Entries that show only a call come without a potency. Calls of active or inactive are those of the source. Calls come from the whole dose curve.
Potency is the fitted concentration of half-maximal effect.

A short description of this assay: Primary qHTS for inhibitors of SARS-S pseudo-typed particle cell entry (AID 1479145). Note: nearly all actives have a fitted effect of over 45% in size. The conditions noted are these: SARS-S pseudotyped particle cell entry, luciferase reporter; series mostly up to 57.1 µM. On the technique in general: Quantitative high-throughput screening tests each substance at several concentrations.
Consider `O=c1[nH]cc(F)c(=O)[nH]1`, for which the Potency entry is “inactive”.

Take `CC(C)NCC(O)COc1cccc2[nH]ccc12` (centres undefined): the Potency entry is “inactive”.

For the compound `O=C(c1ccc(OCCN2CCCCC2)cc1)c1c(-c2ccc(O)cc2)sc2cc(O)ccc12`, the Potency is 20 µM (active).

Regarding `Cc1cccc(C)c1OCC(C)N` (centres undefined), the Potency entry was “inactive”.

With `CN(CCOc1ccc(NS(C)(=O)=O)cc1)CCc1ccc(NS(C)(=O)=O)cc1`, the Potency entry was “inactive”.

Regarding `CC(C)C[C@H](NC(=O)[C@H](Cc1ccccc1)NC(=O)c1cnccn1)B(O)O`, the Potency entry is “inactive”.

In the case of `Clc1ccc2c(c1)C(N1CCNCC1)=Nc1ccccc1O2`, the Potency entry was “inactive”.

For the compound `C[C@@H](O)[C@H]1C(=O)N2C(C(=O)O)=C(S[C@@H]3CN[C@H](CNS(N)(=O)=O)C3)[C@H](C)[C@H]12`, the Potency result is “inactive”.

For `CCOc1ccc2ccccc2c1C(=O)N[C@@H]1C(=O)N2[C@@H]1SC(C)(C)[C@@H]2C(=O)O`, the Potency result was “inactive”.

In the case of `NC(=O)N/N=C/c1ccc([N+](=O)[O-])o1`, the Potency result was “inactive”.

Turning to `CC(C)c1nc(CN(C)C(=O)N[C@H](C(=O)N[C@@H](Cc2ccccc2)C[C@H](O)[C@H](Cc2ccccc2)NC(=O)OCc2cncs2)C(C)C)cs1`, the Potency result is “inactive”.

Turning to `Oc1ccc(C2CNCCc3c2cc(O)c(O)c3Cl)cc1` (centres undefined), the Potency result is “inactive”.

`O=NN(CCCl)C(=O)NC1CCCCC1`: the Potency result was “inactive”.

Turning to `Cc1nc(Nc2ncc(C(=O)Nc3c(C)cccc3Cl)s2)cc(N2CCN(CCO)CC2)n1`, the Potency entry was “inactive”.

As to `O=C(NCCN1CCOCC1)c1ccc(Cl)cc1`, the Potency entry was “inactive”.

With `NC(=O)c1cn(Cc2c(F)cccc2F)nn1`, the Potency result is “inactive”.

On to `CNCC[C@@H](Oc1ccccc1C)c1ccccc1`, for which the Potency entry was “inactive”.

Turning to `Nc1nc(F)nc2c1ncn2[C@@H]1O[C@H](CO)[C@@H](O)[C@@H]1O`, the Potency entry is “inactive”.

Turning to `CC(=O)Nc1nnc(S(N)(=O)=O)s1`, the Potency result is “inactive”.

On to `CC[C@@H](CO)NCCN[C@@H](CC)CO`, for which the Potency result was “inactive”.

As to `C[n+]1ccccc1/C=N/O`, the Potency result was “inactive”.

On to `Cc1ccc(-n2[nH]c(C)c(N=Nc3cccc(-c4cccc(C(=O)O)c4)c3O)c2=O)cc1C`, for which the Potency entry was “inactive”.

Take `CCN(C)C(=O)Oc1cccc([C@H](C)N(C)C)c1`: the Potency result is “inactive”.

Regarding `COc1cc(C(=O)NCc2ccc(OCCN(C)C)cc2)cc(OC)c1OC`, the Potency entry is “inactive”.

Turning to `O=C1OCCN1/N=C/c1ccc([N+](=O)[O-])o1`, the Potency result was “inactive”.

Regarding `Cc1cc(C)cc(OCC2CNC(=O)O2)c1` (centres undefined), the Potency result is “inactive”.

In the case of `Cc1ccc(S(=O)(=O)NC(=O)NN2CC3CCCC3C2)cc1` (centres undefined), the Potency result was “inactive”.

`CC[C@]1(O)C[C@@H]2CN(CCc3c([nH]c4ccccc34)[C@@](C(=O)OC)(c3cc4c(cc3OC)N(C)[C@H]3[C@@](O)(C(=O)OC)[C@H](OC(C)=O)[C@]5(CC)C=CCN6CC[C@]43[C@@H]65)C2)C1`: the Potency result was “inactive”.

As for `O=C1c2cccc3c2[C@H](CCC3)CN1[C@@H]1CN2CCC1CC2`, the Potency result was “inactive”.

For `NS(=O)(=O)Cc1noc2ccccc12`, the Potency result is “inactive”.

On to `C[N+]1(C)CCC(OC(=O)C(O)(c2ccccc2)C2CCCC2)C1` (centres undefined), for which the Potency entry is “inactive”.

Regarding `O=C(O)c1ccc(-n2nc(-c3ccccc3O)nc2-c2ccccc2O)cc1`, the Potency result is “inactive”.

As for `COc1cc2c(cc1OC)[C@@H]1CC(=O)[C@@H](CC(C)C)CN1CC2`, the Potency entry was “inactive”.

As to `CCCCNC(=O)NS(=O)(=O)c1ccc(C)cc1`, the Potency result was “inactive”.

On to `Cn1c(=O)c2c(ncn2CC(O)CO)n(C)c1=O` (centres undefined), for which the Potency entry was “inactive”.

With `CNC1(C)C2CCC(C2)C1(C)C` (centres undefined), the Potency result was “inactive”.

For the compound `CCOC(=O)C1=C(C)NC(C)=C(C(=O)OC)C1c1cccc(Cl)c1Cl` (centres undefined), the Potency result is “inactive”.

In the case of `CC(C)[N+](C)(CCOC(=O)C1c2ccccc2Oc2ccccc21)C(C)C`, the Potency result is “inactive”.

Turning to `COc1c(C)c2c(c(O)c1C/C=C(\C)CCC(=O)O)C(=O)OC2`, the Potency result is “inactive”.
